# WRN helicase inh: qHTS for Inhibitors of WRN Helicase. Bifunctional 3'-5' exonuclease/ATP-dependent helicase WRN (Homo sapiens), Q14191. WRN helicase unwinding, fluorescent forked duplex, kinetic. Potency, µM (highest dose often 114 µM), actives largely listed as inhibitors. 360,000 compounds, 0.46% hits. AID 651768, 2012; also: nearly all actives have a fitted effect of over 55% in size
#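 WRN at 20 nM final was preincubated with compound for 15 min at room temperature; reaction started with 100 nM forked duplex oligonucleotide carrying fluorophore and quencher plus 2 mM ATP (final). Unwinding followed kinetically by red fluorescence (ex 525/em 598 nm).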
# POLK inh: qHTS for Inhibitors of Polymerase Kappa; DNA polymerase kappa (Homo sapiens), Q9UBT6; AID 588579, 2011; Potency, µM (doses to about 107 µM), most hits filed as inhibitors; purified Pol kappa, fluorescent DNA synthesis assay, 10 min; 400,000 compounds, 0.53% hits
# Target sequence (Q9UBT6 whole entry, looked up): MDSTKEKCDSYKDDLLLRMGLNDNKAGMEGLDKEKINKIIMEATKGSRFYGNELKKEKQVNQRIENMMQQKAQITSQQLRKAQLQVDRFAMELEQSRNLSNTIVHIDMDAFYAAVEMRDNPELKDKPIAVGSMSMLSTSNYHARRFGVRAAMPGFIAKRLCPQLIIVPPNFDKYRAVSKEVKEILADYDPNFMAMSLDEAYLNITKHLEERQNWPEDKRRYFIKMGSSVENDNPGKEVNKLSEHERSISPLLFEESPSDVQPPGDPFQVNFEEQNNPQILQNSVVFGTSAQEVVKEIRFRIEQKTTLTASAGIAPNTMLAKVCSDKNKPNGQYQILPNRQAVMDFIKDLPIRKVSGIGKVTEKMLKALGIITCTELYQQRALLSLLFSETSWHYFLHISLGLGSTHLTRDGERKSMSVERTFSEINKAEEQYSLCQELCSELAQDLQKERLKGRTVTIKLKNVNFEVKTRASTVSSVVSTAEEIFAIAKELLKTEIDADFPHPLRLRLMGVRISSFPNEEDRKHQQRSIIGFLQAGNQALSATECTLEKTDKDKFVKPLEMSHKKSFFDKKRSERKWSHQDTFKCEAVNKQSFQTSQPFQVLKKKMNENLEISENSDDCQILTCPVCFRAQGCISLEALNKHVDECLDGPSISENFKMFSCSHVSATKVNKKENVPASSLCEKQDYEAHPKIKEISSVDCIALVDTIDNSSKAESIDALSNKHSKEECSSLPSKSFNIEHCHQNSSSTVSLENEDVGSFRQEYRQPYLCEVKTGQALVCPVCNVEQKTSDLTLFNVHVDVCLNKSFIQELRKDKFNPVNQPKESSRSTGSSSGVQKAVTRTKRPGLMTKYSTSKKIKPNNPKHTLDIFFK
#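 Enzyme at 10 nM met test compounds for 15 min at room temperature. Substrate addition (50 nM final) began the reaction, which was monitored by fluorescence at 0 and 10 min.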
# Pol eta inh: qHTS for Inhibitors of Polymerase Eta. DNA polymerase eta (Homo sapiens), Q9Y253. recombinant Pol eta, fluorescent DNA replication assay. Potency, µM (highest dose often 114 µM), hits mostly inhibitors. 390,000 compounds, 1.2% hits
#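 Fluorescent replication assay: 50 nM final substrate added after a 15 min room-temperature compound preincubation with 10 nM enzyme. Signal taken at 0 min and again at 10 min.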
# Pol beta inh: qHTS Assay for Inhibitors of DNA Polymerase Beta. P06746. Pol beta primer extension/strand displacement, fluorescence kinetic. Potency, µM (highest dose often 114 µM), hits mostly inhibitors. 340,000 compounds, 1.3% hits. AID 485314, 2010
#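 Reaction started by 50 nM substrate onto compound-treated Pol beta (10 nM, 15 min preincubation, room temperature); plates read at 0 min and 10 min. Normalized concentration-effect data fitted by four-parameter Hill equation.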
# Pol iota inh: qHTS for Inhibitors of Polymerase Iota | DNA polymerase iota (Homo sapiens), Q9UNA4 | Pol iota fluorescent replication assay, 10 min | Potency, µM (top dose mostly 115 µM), usual class: inhibitors | 390,000 compounds, 1% hits
#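 Fluorescent replication assay read twice, at 0 min and 10 min after adding 50 nM (final) substrate. Enzyme (10 nM) and compounds were first incubated 15 min at room temperature; enzyme-free buffer wells were negative controls.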
# FEN1 inhibitor: qHTS Assay for the Inhibitors of Human Flap endonuclease 1 (FEN1). Recombinant FEN1 flap cleavage, fluorescence, 15 min. Potency, µM (doses to about 114 µM), actives largely listed as inhibitors. 390,000 compounds, 0.35% hits; also: nearly all actives have a fitted effect of over 65% in size
#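 In this screen, 50 nM flap DNA substrate was added to 10 nM FEN1 pretreated with compound for 15 min at room temperature; cleavage was followed with reads at 0 and 15 min, and Hill fitting gave concentration–response parameters.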
# Numbers stand for hits; – = inactive; ? = inconclusive; · = no result shown; [ ] = another dose, or the depositor's remark. This is a sample that favours compounds with a hit; in the whole collection about 2.4% have one here. Calls follow the shape of the dose curve; as a rule, active = well fitted curve in the direction sought with a large enough effect; inconclusive = small, poorly fitted or top-dose-only effect, or another doubt; inactive = no such curve, though single readings can be large; an effect the other way counts as inactive or inconclusive.
SMILES,WRN helicase inh,POLK inh,Pol eta inh,Pol beta inh,Pol iota inh,FEN1 inhibitor
O=C(CCN1C(=O)c2ccccc2C1=O)NCc1ccco1,–,–,?,–,50.1µM,–
C/C(=N\NC(=O)c1cc(C)nc2ccccc12)c1ccco1,–,–,–,?,–,–
CCN(c1ccc(OC)cc1)S(=O)(=O)c1ccc2[nH]c3c(c2c1)CCCCC3,·,–,–,–,79µM,–
O=C(O)c1ccccc1/C=N/Nc1ccc(S(=O)(=O)N2CCCC2)cc1[N+](=O)[O-],–,–,–,–,–,–
Cc1ccccc1C(=O)OCc1cc(=O)n2nc(-c3cccs3)sc2n1,·,–,–,32µM,?,–
COc1ccc(OCC(=O)Nc2cccc(-c3nc4ccccc4o3)c2)cc1,–,–,–,?,?,–
CCOc1cc(CNc2ccc(N(C)C)cc2)cc(Br)c1OCC(=O)NC(C)(C)C,–,–,–,–,8.91µM,–
Cc1ccc(NC(=O)Nc2nc3ccc(S(C)(=O)=O)cc3s2)cc1,–[11.6 µM],–,79µM,·,–,–
C=CCNC(=O)c1ccccc1NS(=O)(=O)c1ccccc1,–,–,–,–,–,–
CCOc1ccc(OCC)c(NC(=O)C2C3C=CC(O3)C2C(=O)O)c1 (centres undefined),–,·,–,·,·,·
CCc1cccc(CC)c1NC(=O)CCS(=O)(=O)c1ccc(Br)s1,·,–,–,20µM,–,–
CCN1C(=O)[C@H]2[C@@H](c3ccc(-c4ccc(Cl)c(Cl)c4)c(OC)c3)N[C@@](Cc3ccccc3)(C(=O)OC)[C@H]2C1=O,–,–,–,·,–,–
CCC(=O)Nc1c2c(nn1-c1ccc(F)cc1)CS(=O)(=O)C2,–,–,–,–,–,–
Cc1ccc(-c2csc3ncnc(SCc4ccc(C(=O)O)cc4)c23)cc1,–[11.6 µM],–,79.4µM,?,–,–
O=C1CC(N2CCN(c3ccccc3)CC2)C(=O)N1Cc1ccc(Cl)cc1 (centres undefined),–,–,–,–,?,–
COc1ccc(NC(=O)c2cc(-c3ccccc3Cl)on2)cc1OC,–,?,–,–,79.4µM,?
CCCc1nn2c(=O)cc(COC(=O)c3cccc(NC(=O)c4cccs4)c3)nc2s1,·,–,–,3.5µM,?,–
C[n+]1ccc(/C=C/c2ccc(C=S)cc2)c2ccccc21,·,–,·,·,89µM,50µM
Cc1sc2c(c1C)c(=O)n(Cc1ccccc1)c(=O)n2CC(=O)Nc1cccc(Cl)c1,·,–,·,–,–,–
O=C(NN1C(=O)/C(=C/c2ccc(O)cc2)SC1=S)c1ccccc1O,–[11.6 µM],–,79.4µM,–,?,–
CN(C)c1ccc(CNC(=O)CCS(=O)(=O)c2ccc3c(c2)n(C)c(=O)c(=O)n3C)cc1,–,–,–,25µM,–,–
O=C(CN1C(=O)S/C(=C\c2ccccc2)C1=O)Nc1cc([N+](=O)[O-])ccc1O,–[11.6 µM],–,79.4µM,–,–,–
COc1ccc2c(C)c(CC(=O)NCc3ccccc3Cl)c(=O)oc2c1OC,·,–,–,45µM,–,–
S=C(NCCc1ccccc1)N1CCN(C(c2ccccc2)c2ccccc2)CC1,–,–,–,89µM,–,–
CCc1ccc(NC(=O)CS(=O)CC(=O)Nc2ccc(F)cc2F)cc1 (centres undefined),–,–,–,40µM,?,–
SMILES,WRN helicase inh,POLK inh,Pol eta inh,Pol beta inh,Pol iota inh,FEN1 inhibitor
O=C(Nc1ccc(NC(=S)NC(=O)c2cccs2)cc1)c1ccco1,?,?,79µM,?,35µM,?
O=C(COC(=O)c1ccccc1C(=O)c1ccc(Cl)c([N+](=O)[O-])c1)NC1CC1,–,–,–,–,–,–
CCC(C(=O)OCC(=O)c1ccc(OC)cc1OC)c1ccccc1 (centres undefined),–,–,32µM,·,?,–
Cc1ccc(C2(c3ccccc3)NC(=O)N(CC(=O)NC3CCS(=O)(=O)C3)C2=O)cc1C (centres undefined),–,–,–,·,–,–
Cc1cccc(N2CCN(C(=O)Cn3ncc4c3-c3ccccc3OC4)CC2)c1C,·,–,–,–,–,–
COc1ccc(-c2csc(Nc3ccc(S(=O)(=O)Nc4cc(OC)nc(OC)n4)cc3)n2)cc1,–,–,89.1µM,–,–,?
O=C(CCCC(=O)Nc1cccc(Br)c1)N/N=C/c1cc([N+](=O)[O-])ccc1O,–,–,–,–,–,–
COc1cc(-c2cc(=O)c3c(O)cc(O)cc3o2)ccc1O,–,–,–,?,–,?
CCc1ccc(/C=C2\C(=N)N3N=C(CC(=O)N4CCCCC4)SC3=NC2=O)cc1,–,?,–,–,?,–
CC1Cc2cc(/C(O)=C3/C(=O)C(=O)N(CC4CCCO4)C3c3ccco3)ccc2O1 (centres undefined),–,–,14µM,22µM,?,–
O=C(Cc1cccs1)Nc1ccc(F)cc1F,–,–,79µM,–,–,–
Cc1c(C(=O)O)cccc1-c1ccc(/C=C2\SC(=O)NC2=O)o1,–[11.6 µM],?,22.4µM,–,?,?
CCCCCCCCn1c2c(c(=N)c3ccccc31)CCC2,–,–,–,–,–,–
Cc1ccc(S(=O)(=O)N2CCCCC2)cc1NC(=O)CCc1nc2ccccc2c(=O)[nH]1,–,–,28.2µM,·,?,–
CCOC(=O)c1c(NC(C)=O)sc2c(OCC(O)CN(CC)CC)c(Br)ccc12 (centres undefined),–[11.6 µM],–,–,?,?,22µM
CCc1ccc(C(=O)c2cn(CC(=O)Nc3cc(OC)cc(OC)c3)c3ccc(CC)cc3c2=O)cc1,·,–,–,–,–,–
CC(Oc1ccc(F)cc1)C(=O)N1CCC(c2nc3ccccc3s2)CC1 (centres undefined),·,–,–,–,–,–
N#CC(C#N)=C1C=CC=CN1/C(=C\c1ccccc1Cl)C(=O)c1ccccc1,50.1µM,–,–,–,–,–
COC(=O)c1c(C)c2c(c(C)c1O)OC(=O)c1c(C)c(Cl)c(O)c(Cl)c1O2,·,–,·,·,·,·
Cc1onc(-c2c(F)cccc2Cl)c1C(=O)OCC(=O)c1c[nH]c2ccccc12,–,–,–,–,?,–
Cc1cc(C)n(CCc2nc(-c3cc4ccccc4o3)cs2)n1,–,–,–,–,–,–
C(=C\c1ccnc2ccccc12)/c1ccc(N2CCN(c3ccc(/C=C/c4ccnc5ccccc45)cc3)CC2)cc1,·,–,·,·,–,–
O=c1c2ccccc2sc2c(CO)ccc(NCCN3CCCCC3)c12,–[11.6 µM],–,–,·,?,40µM
Cc1ccccc1Cn1ccc(NC(=O)c2cc3ncc(Br)cn3n2)n1,–,–,–,20µM,–,–
NC(C(=O)NC1C(=O)N2C(C(=O)O)=C(Cl)CSC12)c1ccccc1 (centres undefined),·,–,·,·,·,·
Cc1ccc(-c2ccc(/C=N/NC(N)=S)o2)cc1,–,–,–,–,–,–
Cc1cc(C)c2c(n1)nn1c(C)c(CCC(=O)Nc3ccc(C)c(Cl)c3)c(C)nc21,·,–,·,–,–,–
